The test system of assay [1] is Staphylococcus aureus. Kind of assay: Antibacterial activity against Staphylococcus aureus MRSA ATCC 43300 (CO-ADD:GP_020); MIC in CAMBH media using NBS plates, by Resazurin F(560/590). The format is functional. The settings on record: Concentration 20 uM, ASSAY_TEST Inhibition of Bacterial Growth, detection method Resazurin, Fluorescence (ex560/em590), MEDIA CAMHB, plate type 384well, CORNING #3640, time 18 hr.

In assay [2] the test system is Acinetobacter baumannii. Kind of assay: Antibacterial activity against Acinetobacter baumannii ATCC 19606 (CO-ADD:GN_034); MIC in CAMBH media using NBS plates, by Resazurin F(560/590). The format is functional. The settings on record: Concentration 20 uM, ASSAY_TEST Inhibition of Bacterial Growth, detection method Resazurin, Fluorescence (ex560/em590), MEDIA CAMHB, plate type 384well, CORNING #3640, time 18 hr. A general note: Alamar Blue is a resazurin reagent that responds to reducing activity.

The subject of assay [3] is Escherichia coli. Kind of assay: Antibacterial activity against Escherichia coli ATCC 25922 (CO-ADD:GN_001); MIC in CAMBH media using NBS plates, by Resazurin F(560/590). The class given is functional. The settings on record: Concentration 20 uM, ASSAY_TEST Inhibition of Bacterial Growth, detection method Resazurin, Fluorescence (ex560/em590), MEDIA CAMHB, plate type 384well, CORNING #3640, time 18 hr.

Assay [4] concerns Klebsiella pneumoniae. The settings on record: Concentration 20 uM; ASSAY_TEST Inhibition of Bacterial Growth; detection method Absorption (OD600); MEDIA CAMHB; plate type 384well; NBS; CORNING #3640; time 18 hr.
Assay [5] relates to Candida albicans. The settings on record: 20 µM.
Assay [6] deals with Cryptococcus neoformans. The settings on record: Concentration 20 uM; ASSAY_TEST Inhibition of Fungal Growth; detection method Resazurin; Absorption (OD600-OD570); plate type 384well; NBS; CORNING #3640.

For part of these data: Entries with a potency or affinity are not part of this list.

As a reminder, the Inhibition is the relative decrease from the control value, in per cent.

In the case of `NC(=O)c1cc(C(N)=O)nc(Cl)n1`, the Inhibition was 12.7% in assay [1]; 0.04% in assay [2]; 10.33% in assay [3]; 2.11% in assay [4]; -2.97% in assay [5]; -9.62% in assay [6].

As for `CN(NC(=O)C(=O)NCc1ccco1)C(=O)NC1CCCCC1`, the Inhibition is 1.27% in assay [1]; 11.61% in assay [2]; -11.28% in assay [3]; 10.63% in assay [4]; 4.23% in assay [5]; 3.93% in assay [6].

On to `Cn1c(=O)c2nc(N3CCCCC3)[nH]c2n(C)c1=O`, for which the Inhibition in assay [1] was 0.06%; in assay [2], -5.37%; in assay [3], 9.83%; in assay [4] it was 1.37%; in assay [5] it was -1.65%; in assay [6], -9.97%.

`CCNc1nc(Cl)nc(-c2cn(-c3ccccc3)c3ccccc23)n1`: the Inhibition is 17.23% in assay [1]; 12.81% in assay [2]; 4.37% in assay [3]; 13.6% in assay [4]; 0.17% in assay [5]; -5.12% in assay [6].

In the case of `Cc1ccc(C(C)C)cc1NC(=O)Nc1ccc([N+](=O)[O-])cc1`, the Inhibition was 19.7% in assay [1]; 7.88% in assay [2]; -5.77% in assay [3]; 22.27% in assay [4]; 8.72% in assay [5]; -7.56% in assay [6].

`CN(C)c1ccc(C(c2ccc(N(C)C)cc2)c2ccc([N+](=O)[O-])cc2)cc1`: the Inhibition in assay [1] was 15.85%; in assay [2], 11.72%; in assay [3], -1.1%; in assay [4] it was 17.42%; in assay [5] it was 2.89%; in assay [6], -7.55%.

On to `CC(=O)Oc1ccc2cc(-c3ccccc3)c(=O)oc2c1`, for which the Inhibition in assay [1] was 19.48%; in assay [2], 8.94%; in assay [3] it was -2.31%; in assay [4], 17.84%; in assay [5] it was 4.89%; in assay [6] it was -3.36%.

Regarding `O=C(Nc1cccc(Cl)c1)Nc1nccs1`, the Inhibition was 1.33% in assay [1]; -6.03% in assay [2]; 8.66% in assay [3]; 7.36% in assay [4]; 3.47% in assay [5]; -22.98% in assay [6].

Turning to `Cn1ncc2c(Nc3ccc(O)cc3)nc(Cl)nc21`, the Inhibition in assay [1] is 6.63%; in assay [2], 8.39%; in assay [3], 3.23%; in assay [4] it was 11.85%; in assay [5] it was 5.74%; in assay [6], -12.05%.

On to `CC1=C(C#N)C(C)(C)C(C#N)=C(C)N1`, for which the Inhibition in assay [1] is 13.81%; in assay [2], -13.23%; in assay [3], 8.21%; in assay [4], 8.84%; in assay [5], 0.55%; in assay [6] it was -14.16%.

With `CCOc1ccc(/C=C2\CCc3ccccc3C2=O)cc1`, the Inhibition in assay [1] is -3.91%; in assay [2] it was -2.84%; in assay [3], -2.65%; in assay [4], 4.93%; in assay [5] it was 5.43%; in assay [6], -7.99%.

Regarding `NC(=O)N/N=C1\CC2CC1C1C=CCC21` (centres undefined), the Inhibition was 5.27% in assay [1]; -14.41% in assay [2]; 8.37% in assay [3]; 17.34% in assay [4]; -2.08% in assay [5]; -9.13% in assay [6].

As for `CC(C)c1cc(C(F)(F)F)nc(NNc2nc(C(C)C)cc(C(F)(F)F)n2)n1`, the Inhibition in assay [1] was 18.88%; in assay [2], -11.48%; in assay [3], 9.37%; in assay [4], 26.13%; in assay [5], 9.95%; in assay [6], -5.35%.

Take `Nc1ccc2c(c1)Cc1cc(Cl)c(Cl)cc1-2`: the Inhibition in assay [1] was 12.19%; in assay [2], -1.44%; in assay [3], 15.96%; in assay [4], 4.46%; in assay [5] it was 8.7%; in assay [6] it was -5.33%.

For the compound `COc1cc(C2NC(=O)C(C#N)=C(Nc3cccc(C)c3)S2)ccc1O` (centres undefined), the Inhibition in assay [1] was 16.64%; in assay [2] it was 5.33%; in assay [3], 14.44%; in assay [4], 11.49%; in assay [5] it was 1.94%; in assay [6], -8.18%.

Consider `CCOC(=O)c1cnn2c(SC)ncnc12`, for which the Inhibition was 10.61% in assay [1]; 5.37% in assay [2]; -2.6% in assay [3]; 12.61% in assay [4]; 5.51% in assay [5]; -8.81% in assay [6].

Regarding `CC(C)N(C(=O)c1cccc([N+](=O)[O-])c1)C(C)C`, the Inhibition is 9.59% in assay [1]; -13.76% in assay [2]; 4.26% in assay [3]; 0.52% in assay [4]; 0.26% in assay [5]; -4.03% in assay [6].

Consider `CCCCn1ccnc1C`, for which the Inhibition is -0.22% in assay [1]; -5.26% in assay [2]; 4.7% in assay [3]; 8.98% in assay [4]; 0.01% in assay [5]; -3.23% in assay [6].

For `CCOC(=O)Nc1ccc(C(=O)/C=C/c2ccccc2)cc1`, the Inhibition in assay [1] is 8.55%; in assay [2] it was 3.76%; in assay [3], -2.1%; in assay [4] it was 17.43%; in assay [5], 6.26%; in assay [6], -5.25%.

Take `CCOC(=O)Nc1csnn1`: the Inhibition in assay [1] was 13.65%; in assay [2] it was -5.72%; in assay [3], 13.49%; in assay [4], 14.72%; in assay [5] it was 5.16%; in assay [6], -5.84%.

In the case of `NCC(=O)c1cccc2ccc[n+]([O-])c12`, the Inhibition was 9.77% in assay [1]; 5.17% in assay [2]; 0.84% in assay [3]; 20.91% in assay [4]; 0.31% in assay [5]; -8.51% in assay [6].

Regarding `O=C(C(Cl)Cl)N1CC2CCC(CC2)C1`, the Inhibition in assay [1] is -8.6%; in assay [2], 7.03%; in assay [3], -13.8%; in assay [4], 1.03%; in assay [5], -0.88%; in assay [6], 23.84%.

On to `CSc1nc(O)nnc1Sc1ccccc1`, for which the Inhibition is -5.45% in assay [1]; -15.47% in assay [2]; 6.74% in assay [3]; 7.57% in assay [4]; 13.4% in assay [5]; -16.19% in assay [6].

Consider `NC(=N\c1ccc(N)cc1)/C(N)=N/c1ccc(N)cc1`, for which the Inhibition is -1.65% in assay [1]; -17.09% in assay [2]; 7.03% in assay [3]; 7.69% in assay [4]; 0.22% in assay [5]; -12.28% in assay [6].

These data come from ChEMBL document CHEMBL4296182, “CO-ADD screening of NIH NCI Diversity Set V”.
